Most compounds without a hit are left out; they make up all but 3.5% or so of the library.
FBW7 act – FBW7 E3 ligase activators, primary screen, biochemical, AlphaScreen, human; F-box/WD repeat-containing protein 7 (Homo sapiens), Q969H0; AlphaScreen FBW7–phospho-cyclin E peptide binding, activator screen; normalized activity (activation), % at 26.1 µM; 0.13% of 650,000 active; in the data active = normalized activity above about 1.9%;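 also: purified mutant Fbw7 with reduced substrate affinity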
GPR151 ag – activators of human GPR151, primary screen, cell-based, PathHunter beta-arrestin, luminescence | G-protein coupled receptor 151 (Homo sapiens), Q8TDV0 | PathHunter beta-arrestin GPR151 cells | activation, % at 11.2 µM | 1% of 650,000 active | AID 1508602, 2020; in the data active = activation above about 4.9%
TEAD-YAP inh – TEAD-YAP interaction inhibition, primary screen, TEAD-YAP interaction inhibitor project, luminescence, HEK-TIYL cells | AID 1259422, 2018 | inhibition, % at 9.12 µM | 1.4% of 640,000 active | TEAD-Gal4/YAP UAS-luciferase luminescence; in the data active = inhibition above about 32%
MITF inh – MITF inhibitors, primary screen, biochemical, AlphaScreen, human; Microphthalmia-associated transcription factor (Homo sapiens), O75030; AlphaScreen MITF homodimerization, bead proximity signal; inhibition, % at 2.6 µM; 0.91% of 650,000 active; AID 1259374, 2018; in the data active = inhibition above about 50%
Hits are given with their value; n = inactive; ! = not active in a repeat.

SMILES	FBW7 act	GPR151 ag	TEAD-YAP inh	MITF inh
CC(C)Oc1ccc(-c2cc(C(=O)N/N=C/c3ccccc3O)[nH]n2)cc1	n	n	65	n
O=C(Oc1cc(O)cc2c1C[C@@H](OC(=O)c1cc(O)c(O)c(O)c1)[C@@H](c1cc(O)c(O)c(O)c1)O2)c1cc(O)c(O)c(O)c1	n	n	n	62
CCN1C(C(=O)c2ccccc2)=C(NC(=O)c2ccc(Cl)cc2)c2ccccc2S1(=O)=O	n	n	n	n
Clc1ccccc1CN1c2ccccc2N(Cc2ccccc2Cl)C1c1ccccc1Cl	n	n	81	n
COC(=O)c1c(NC(=O)C2CC=CCC2C(=O)O)sc2c1CCC(C)C2 (stereo not given)	n	n	n	n
COC(=O)c1ccc(C)c(NS(=O)(=O)c2ccc(SC)cc2)c1	n	n	47.5	n
CCCCn1nnnc1SCC(=O)Nc1cccc(C)c1	n	n	n	n
OC(CNCCNCC(O)COc1ccccc1)COc1ccccc1 (stereo not given)	n	n	n	n
O=C(NCC(c1cccs1)N1CCOCC1)c1ccc(Cl)s1 (stereo not given)	n	n	57.3	n
Oc1ccc(/C=C/c2cc(O)cc(O)c2)cc1	n	n	89.1!	n
CCOC(=O)c1ccccc1NC(=O)CN(c1ccccc1OCC)S(C)(=O)=O	n	n	n	n
Cc1ccc2c3c(ccc2n1)NC1=C(C(=O)CCC1)C3c1ccccc1C (stereo not given)	n	n	n	n
COc1ccc2c(c1)CC(C(=O)Nc1ccc(-c3cn[nH]c3)cc1OCCC(C)C)CO2 (stereo not given)	n	n	n	n
O=C(O)C1Nc2ccccc2C2C=CCC12 (stereo not given)	n	n	n	75
CCN1C(=O)NC(c2cc(Br)c(O)c(OC)c2)C(C(=O)OC(C)C)=C1C (stereo not given)	n	n	n	n
COc1cc(OC)cc(C(=O)Nn2c(-c3cccc(C)c3)nc3ccccc3c2=O)c1	1.9	n	n	n
Cc1cccc(NC(=O)c2ccc3c(c2)OCCO3)n1	n	n	n	n
Cc1nn2c(N)c(-c3ccccc3)cnc2c1-c1ccc(Cl)cc1	n	n	33	n
CNC(=O)c1ccccc1Nc1cc(Nc2ccc(OC3CCN(C)CC3)cc2OC)ncc1C(F)(F)F	n	n	74	n
COc1ccc(C(=O)N=c2sc3cc(F)ccc3n2C)c(OC)c1	n	n	55	n
N#C/C(=C\c1ccc(-c2ccc(Br)cc2)o1)c1nn(CCO)c(N)c1C#N	n	n	n	n
CCc1nn(CC(=O)N(CC)Cc2ccco2)c(=O)c2cc3sccc3n12	n	n	n	n
COc1ccc(CN2CCOc3ccc(CN4CCN(C(C)=O)CC4)cc3C2)c(F)c1	n	n	n	n
Cc1cc(NC(=O)Cc2ccc(-c3ccccc3)cc2)ccc1N1CCCC1=O	n	n	n	n
CCCC(=O)N1CCN(c2ccc(NC(=O)c3ccc(Br)o3)cc2)CC1	n	n	60	n
SMILES	FBW7 act	GPR151 ag	TEAD-YAP inh	MITF inh
O=C(CN1CCN(Cc2ccc(F)cc2)C1=O)NC1CCCCCC1	n	n	n	n
COCCNC(=O)C(=O)NCc1ccco1	n	n	n	n
CCc1ccc2oc(-c3cccc(NC(C)=O)c3)nc2c1	n	n	n	n
NS(=O)(=O)c1ccc(N=Cc2c(O)n(Cc3ccco3)c(=O)[nH]c2=O)cc1	n	n	n	78.7
CC(C)c1ccc(/C=N/Nc2ncnc3nc[nH]c23)cc1	n	n	52.1	n
C=CCN1C(=O)S/C(=C/c2c(F)cccc2Cl)C1=O	n	n	n	n
O=C(c1ccc2cncc(-c3ccccc3)c2n1)N1CCC(O)CC1	n	n	51	n
COc1cccc(C(=O)/C=C/Nc2cc(OC)ccc2OC)c1	n	n	n	n
CCCCn1c(SCC(=O)NC2CCCCC2)nc2ccsc2c1=O	n	n	n	n
Cc1ncc(CO)c(/C=N/NC(=O)c2cc3c(s2)CCCC3)c1O	n	n	40	n
COc1ccccc1N1CCN(C(=O)c2cccc(Br)c2)CC1	n	n	36	n
Cc1c(C(=O)NCCSC(C)(C)C)cccc1[N+](=O)[O-]	n	n	n	n

Screens: PubChem, The Scripps Research Institute Molecular Screening Center
